# Reference: the supplement of paper PMC7858590
# Test system: human monocyte-derived macrophages (polarized)
# Assay: cell shape (eccentricity) Z-score vs DMSO control; higher = more elongated, M2-like morphology
# Conditions: 5 µM; 24 h; macrophage state: M1-polarized (IFNg + TNFa), cytokines present during treatment
# Procedure: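 Primary-screen hits were rescreened on polarized hMDMs with the differentiating cytokines (IL-4 + IL-13 or IFNg + TNFa) kept in the medium during treatment with compound at 5 uM for 24 h. The eccentricity Z-score vs DMSO wells is averaged over experiments.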
row,SMILES,cell shape (Z-score)
1,C[C@]12CCC(=O)C=C1CC[C@@H]1C2CC[C@]2(C)C(=O)CCC12 (stereo not given in full),-0.101
2,CCC1(CC)C(=O)NC(=O)NC1=O,-5.4
3,CN1[C@@H]2CC[C@H]1C[C@@H](OC(c1ccccc1)c1ccccc1N)C2 (stereo not given in full),-3.5
4,c1cc2c(c(N3CCNCC3)c1)OCCO2,-7.3
5,C=C(C)[C@@H]1[C@H]2OC(=O)[C@@H]1[C@]1(O)C[C@H]3O[C@]34C(=O)O[C@H]2[C@]14C,0.251
6,CNc1ccc2oc(C[C@H]3O[C@@]4(CC[C@H]3C)O[C@H]([C@H](C)C(=O)c3ccc[nH]3)[C@H](C)C[C@H]4C)nc2c1C(=O)O,-11.1
7,CC(C)[C@]12O[C@H]1[C@@H]1O[C@]13[C@]1(O[C@H]1C[C@H]1C4=C(CC[C@@]13C)C(=O)OC4)[C@@H]2O,5.54
8,COc1cc([C@@H]2c3cc4c(cc3[C@@H](O)[C@H]3COC(=O)[C@H]23)OCO4)cc(OC)c1O,3.2
9,CC(C)=CC1C(C(=O)OCc2coc(Cc3ccccc3)c2)C1(C)C (stereo not given),8.88
10,O=C(O)c1nn(Cc2ccc(Cl)cc2Cl)c2ccccc12,4.43
11,COc1cc([C@@H]2c3cc4c(c(O)c3C[C@H]3COC(=O)[C@@H]32)OCO4)cc(OC)c1OC,3.15
12,CCn1cc(C(=O)O)c(=O)c2cc3c(cc21)OCO3,3.52
13,Cc1sc2c(c1C)C(c1ccc(Cl)cc1)=N[C@@H](CC(=O)OC(C)(C)C)c1nnc(C)n1-2,-7.72
14,COc1cc([C@@H]2c3cc4c(cc3[C@H](OC(C)=O)[C@H]3COC(=O)[C@H]23)OCO4)cc(OC)c1OC,7.24
15,Clc1ccc(C2=CCCC3CCC2N3)cn1 (stereo not given),9.06
16,CCN1C[C@]2(COC)CC[C@H](OC)[C@]34C1[C@H]([C@H](OC)[C@H]23)[C@@]1(OC(C)=O)C[C@H](OC)[C@]2(O)C[C@@H]4[C@@H]1[C@H]2OC(=O)c1ccc(OC)cc1,-6.97
17,C[C@]12CC[C@@H](O)C[C@@H]1CC[C@@H]1[C@@H]2CC[C@]2(C)[C@@H](C(=O)CO)CC[C@@H]12,3.05
18,O=C1NC(=O)c2c1c1c3ccccc3[nH]c1c1[nH]c3ccccc3c21,7.76
19,CCC(=O)CCCCC[C@@H]1NC(=O)[C@H]2CCCCN2C(=O)[C@H]([C@@H](C)CC)NC(=O)[C@H](Cc2cn(OC)c3ccccc23)NC1=O,4.88
20,CN(C)C(=S)SSC(=S)N(C)C,-4.6
21,O=C1/C(=C/c2ccccc2)C[C@@]2(O)[C@H]3Cc4ccc(O)c5c4[C@@]2(CCN3CC2CC2)[C@H]1O5,-6.15
22,CCCN(CCC)C1CCc2cccc(O)c2C1 (stereo not given),-3.43
23,COc1cc2c(c(OC)c1OC)-c1ccc(OC)c(=O)cc1[C@@H](NC(C)=O)CC2,3.12
24,CCCCCCCCCCCCCC(=O)O[C@@H]1[C@@H](C)[C@@]2(O)[C@@H](C=C(CO)C[C@]3(O)C(=O)C(C)=C[C@@H]23)[C@@H]2C(C)(C)[C@]12OC(C)=O,-6.25
25,COc1ccc2c3c([nH]c2c1)[C@H](CC(C)C)N1C(=O)[C@H](CCC(=O)OC(C)(C)C)NC(=O)[C@@H]1C3,6.14

# Same assay, conditions: 5 µM; 24 h; macrophage state: M2-polarized (IL-4 + IL-13), cytokines present during treatment
row,SMILES,cell shape (Z-score)
1,CC(=O)O[C@H]1CC[C@@]2(C)[C@H](CC[C@@H]3[C@@H]2CC[C@]2(C)[C@@H](C4=CC(=O)OC4)[C@@H](OC(C)=O)C[C@]32O)C1,-23.5
2,CC(=O)O[C@@H]1CC2C(C)(C)C(=O)C=C[C@]2(C)C2CC[C@]3(C)C(=CC(=O)O[C@H]3c3ccoc3)[C@@]21C (stereo not given in full),-9.39
3,COc1cc(Br)c(OC)c2c1C(CN)C2 (stereo not given),7.42
4,C[C@H]1O[C@@H](O[C@H]2CC[C@]3(CO)C4CC[C@]5(C)[C@@H](C6=CC(=O)OC6)CC[C@]5(O)[C@@H]4CC[C@H]3C2)[C@H](O)[C@H](O)[C@@H]1O[C@@H]1O[C@H](CO)[C@@H](O)[C@H](O)[C@H]1O (stereo not given in full),-17.5
5,Fc1ccc(C(OCCN2CCN(C/C=C/c3ccccc3)CC2)c2ccc(F)cc2)cc1,-8.38
6,CC1=CC(=O)c2c(O)cccc2C1=O,3.72
7,CC(C)=CCC[C@]1(C)C=Cc2c(O)c3c(c(CC=C(C)C)c2O1)O[C@]12C(=C[C@@H]4C[C@H]1C(C)(C)O[C@@]2(C/C=C(/C)C(=O)O)C4=O)C3=O,-10
8,COc1ccc2c(c1)[nH]c1c(C)nccc12,-11
9,CCCC[C@@H](C)[C@@H](OC(=O)C[C@@H](CC(=O)O)C(=O)O)[C@H](C[C@@H](C)C[C@H](O)CCCC[C@@H](O)C[C@H](O)[C@H](C)N)OC(=O)C[C@@H](CC(=O)O)C(=O)O,2.12
10,CCN1C[C@]2(C)CC[C@H](O)[C@@]34C2[C@H](OC)C([C@@H]13)[C@@]1(O)C[C@H](OC)[C@H]2C[C@@H]4[C@@H]1[C@H]2O,-1.79
11,O=c1[nH]c2ccccc2n1C1CCN(CCCC(c2ccc(F)cc2)c2ccc(F)cc2)CC1,-5.52
12,C(=C\c1ccccc1)/CN1CCN(CCOC(c2ccccc2)c2ccccc2)CC1,3.27
13,CN1C(=O)COc2c(C(=O)NC3CN4CCC3CC4)cc(Cl)cc21 (stereo not given),-3.99
14,c1ccc2c(c1)[I+]c1ccccc1-2,-19
15,CC(=O)O[C@H]1C(=O)[C@@]2(C)[C@H]([C@H](OC(=O)c3ccccc3)[C@]3(O)C[C@H](O)C(C)=C1C3(C)C)[C@]1(OC(C)=O)CO[C@@H]1C[C@@H]2O,-9.61
